# Laboratory results as given in PubChem BioAssay AID887 (National Center for Advancing Translational Sciences (NCATS), 2007).
# The campaign covered roughly 74,000 compounds. About 1,100 (1.5%) were called active. Inconclusive results (about 5%) are left out. This is one part of a sample in which actives are shown more often than they occur. Unmarked numbers belong to inactive results. The call rests on the fitted dose curve; in most records, active means well fitted inhibition curve with a large enough effect; inconclusive means small, poorly fitted or top-dose-only effect; inactive means no such curve, though single readings can be large or run the other way.
# Target: Polyunsaturated fatty acid lipoxygenase ALOX15 (Homo sapiens) (UniProt P16050)
# Sequence (P16050 whole entry, looked up): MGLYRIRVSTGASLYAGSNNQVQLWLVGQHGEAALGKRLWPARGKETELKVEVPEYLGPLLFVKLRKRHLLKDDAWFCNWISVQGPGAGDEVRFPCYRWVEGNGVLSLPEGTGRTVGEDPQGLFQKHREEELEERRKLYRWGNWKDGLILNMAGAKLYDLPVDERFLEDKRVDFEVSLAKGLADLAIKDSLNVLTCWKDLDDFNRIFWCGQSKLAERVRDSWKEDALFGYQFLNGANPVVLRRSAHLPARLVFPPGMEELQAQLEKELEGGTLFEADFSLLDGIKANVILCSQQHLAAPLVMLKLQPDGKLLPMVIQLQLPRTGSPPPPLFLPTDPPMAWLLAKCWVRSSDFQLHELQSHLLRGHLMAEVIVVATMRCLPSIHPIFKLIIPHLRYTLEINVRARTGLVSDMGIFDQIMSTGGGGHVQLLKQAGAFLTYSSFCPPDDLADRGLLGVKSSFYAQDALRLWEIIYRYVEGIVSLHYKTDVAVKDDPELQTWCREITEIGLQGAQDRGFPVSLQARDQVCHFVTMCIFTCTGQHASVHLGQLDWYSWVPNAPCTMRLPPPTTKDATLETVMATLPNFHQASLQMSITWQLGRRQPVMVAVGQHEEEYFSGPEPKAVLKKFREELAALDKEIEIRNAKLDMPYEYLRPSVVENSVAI
# Assay: qHTS Assay for Inhibitors of 15-hLO (15-human lipoxygenase); further: nearly all actives have a fitted effect of over 55% in size
# Details: purified 15hLO-1, xylenol orange hydroperoxide absorbance; series mostly up to 57.1 µM; activity change, negative = inhibition: at the top concentration
# Description: Assay Overview: NIH Molecular Libraries Screening Centers Network [MLSCN] NIH Chemical Genomics Center [NCGC] MLSCN Grant: MH081283-01A1 PI Name: Holman, T.R., University of California, Santa Cruz Human lipoxygenase 15hLO-1 is a member of the closely related lipoxygenase family of enzymes which catalyze the site-specific oxidation of arachidonic acid to various hormone precursor molecules and as such is a candidate for drug development in a variety of disease areas, such as cancer and inflammation. Inhibition of 15hLO-1 activity was screened by utilizing arachidonic acid as a substrate. The extent of hydroperoxide product formation was measured by a secondary chromogenic reaction in which xylenol orange (XO, Sigma-Aldrich, cat. number 39,818-7) reacts with the ferric ions produced from the reaction between the hydroperoxide and ferrous ions. The Fe(III)-XO complex is characterized with red-shifted absorbance at 560 nm. A purified preparation of human 15hLO-1 was supplied by Professor Ted Holman, University of California, Santa Cruz.
# Assay Protocol: Buffer: 25 mM Hepes pH 7.5, 0.01% Triton X-100. Reagents/Controls: Buffer in columns 3 and 4 as negative control (no enzyme). Substrate solution: 50 uM arachidonic acid (Sigma-Aldrich, St. Louis, MO) final concentration dispensed throughout the plate. Enzyme: 40 nM 15hLO-1 final concentration in columns 1, 2, 5-48. Column 1 is neutral (100% activity). Column 2 contained pin-transferred titration of NDGA (nordihidroguaiaretic acid, Sigma-Aldrich, N 5023, top concentration 10 mM in DMSO, then 1:2 dilution in duplicate). (Dilution factor: 23 nL into 4 uL.) Chromogenic detection reagent (divalent iron/xylenol orange, Fe-XO): 200 uM xylenol orange plus 300 uM ferrous ammonium sulfate prepared freshly in 50 mM sulfuric acid. Assay Steps: Three uL of enzyme were dispensed to 1536-well Greiner black clear bottom plates. Compounds and controls (23 nL) were transferred via Kalypsys PinTool. The plates were incubated for 15 min at room temperature, and then 1 uL of substrate solution was added to start the reaction. After room temperature incubation for 6 minutes, 4 uL of Fe-XO solution was added to each well followed by a short spin (1000 rpm, 15 sec) and the plates were then incubated for 30 min. The absorbance at 405 and 573 nm were measured using ViewLux (Perkin-Elmer) High-throughput CCD imager and absorbance protocol settings. The 573-to-405 absorbance ratio was used to compute reaction progress.
# On the % scale 0 is the no-effect control and ±100 the full control effect; potency means the concentration at half of the fitted maximal effect.
Structure (SMILES),Potency,"activity change, negative = inhibition"
CCC(C)C(=O)O[C@@H]1C[C@@]2(C)C(c3ccoc3)OC(=O)CC23OC2(C)O[C@@]14[C@@]1(C)C(CC(=O)OC)C5(C)CC1(O)C(O)(C5OC(=O)C1(C)OC1C)C(OC(C)=O)[C@@]34O2 (stereo not given in full),–,1.08%
C[C@@]12CCC3C(CC[C@@H]4CC(O)CC[C@@]34C)C1CCC2O (stereo not given in full),–,0.523%
CN1C2CC3CC1C(O3)C2O (stereo not given),–,-1.11%
Clc1ccc(C(c2ccc(Cl)cc2)n2cc[n+](C[C@@H](OCc3ccc(Cl)cc3Cl)c3ccc(Cl)cc3Cl)c2)cc1,20 µM (active),–
COc1ccc2c3c1OC1CC(O)C=C[C@@]31CCN(C)C2 (stereo not given in full),–,-0.861%
CNC(C)[C@@H](O)c1ccccc1 (stereo not given in full),–,1.77%
COC(=O)N(c1ccc(OC)cc1)P1(=S)OCCC(C)O1 (stereo not given),3.98 µM (active),–
CC1=CC(=O)C2=C(C)C[C@H](O)[C@H]3[C@H](C)C(=O)O[C@@H]3C12 (stereo not given in full),–,0.0263% [at 25.6 µM]
CCN1C[C@]2(COC)C(O)C[C@H](OC)[C@@]34C5C[C@]6(O)C(OC)C(O)[C@](OC(C)=O)(C5C6OC(=O)c5ccccc5)C(C(OC)C23)C14 (stereo not given in full),–,-2.83%
CN(C)C1C(=O)C(C(N)=O)=C(O)[C@@]2(O)C(=O)C3=C(O)c4c(O)cccc4[C@@](C)(O)C3C[C@@H]12 (stereo not given in full),–,3.68% [at 25.6 µM]
CC(=O)OC1C2CCC3C1(CC(O)[C@@]1(O)[C@@H](CC(O)C1(C)C)[C@]3(C)O)C[C@@]2(C)O (stereo not given in full),–,1.91%
CC[C@@H]1CN2CC[C@@H]1C[C@H]2[C@H](O)c1ccnc2ccc(OC)cc12,–,-20.9% [at 25.6 µM]
CNCC[C@H](Oc1ccc(C(F)(F)F)cc1)c1ccccc1,inactive,–
N#Cc1c(Cl)c(Cl)c(Cl)c(C#N)c1Cl,–,-5.52%
CC(C)(Cc1c[nH]c2ccc(Cl)cc12)NCCOc1ccccc1OCC1CC1,12.6 µM (active),–
